Pol iota inh: DNA polymerase iota (human) inhibition; Q9UNA4; Pol iota fluorescent replication assay, 10 min; Potency, µM (top dose mostly 115 µM), without a hit: at the highest dose activity, negative = inhibition, actives largely listed as inhibitors; actives 1% (n = 390,000)
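Fluorescent replication assay read twice, at 0 min and 10 min after adding 50 nM (final) substrate. Enzyme (10 nM) and compounds were first incubated 15 min at room temperature; enzyme-free buffer wells were negative controls.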
Pol beta inh: inhibitors of human DNA polymerase beta | Potency, µM (titrated, usually from 114 µM), without a hit: top-dose activity change, negative = inhibition, usual class: inhibitors | actives 1.3% (n = 340,000) | Pol beta primer extension/strand displacement, fluorescence kinetic | AID 485314 | P06746; also: % is scaled to controls: 0 for no effect and ±100 for the full control effect
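Reaction started by 50 nM substrate onto compound-treated Pol beta (10 nM, 15 min preincubation, room temperature); plates read at 0 min and 10 min. Normalized concentration-effect data fitted by four-parameter Hill equation.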
L3MBTL1 inh: inhibitors of human L3MBTL1; Q9Y468; actives 0.66% (n = 230,000); AID 485360; AlphaScreen L3MBTL1–H3K9me1 peptide binding; Potency, µM (highest dose often 57.1 µM), without a hit: at the top dose activity, negative = inhibition, most hits filed as inhibitors; also: % is scaled to controls: 0 for no effect and ±100 for the full control effect; nearly all actives have a fitted effect of over 60% in size
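AlphaScreen assay: L3MBTL1 (50 nM final) was preincubated 30 min at room temperature with biotinylated H3(1-15)K9me1 peptide (75 nM final), then 30 min with library compounds; streptavidin donor and nickel chelate acceptor beads (10 ug/mL final) added, 30 min dark.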
POLH inh: inhibitors of human DNA polymerase eta. Q9Y253. recombinant Pol eta, fluorescent DNA replication assay. Potency, µM (series often up to 114 µM), for inactives: at the highest dose activity change, negative = inhibition, usual class: inhibitors. actives 1.2% (n = 390,000); also: % is scaled to controls: 0 for no effect and ±100 for the full control effect
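Pol eta (10 nM) was preincubated with compounds for 15 min at room temperature, after which fluorescent replication substrate (50 nM final) was added to start the reaction. Fluorescence was read kinetically at 0 and 10 min.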
POLK inh: DNA polymerase kappa (human) inhibition; Q9UBT6; purified Pol kappa, fluorescent DNA synthesis assay, 10 min; Potency, µM (doses to about 107 µM), without a hit: at the highest dose activity, negative = inhibition, usual class: inhibitors; actives 0.53% (n = 400,000); AID 588579; also: % is scaled to controls: 0 for no effect and ±100 for the full control effect
Target sequence (Q9UBT6 whole entry, looked up): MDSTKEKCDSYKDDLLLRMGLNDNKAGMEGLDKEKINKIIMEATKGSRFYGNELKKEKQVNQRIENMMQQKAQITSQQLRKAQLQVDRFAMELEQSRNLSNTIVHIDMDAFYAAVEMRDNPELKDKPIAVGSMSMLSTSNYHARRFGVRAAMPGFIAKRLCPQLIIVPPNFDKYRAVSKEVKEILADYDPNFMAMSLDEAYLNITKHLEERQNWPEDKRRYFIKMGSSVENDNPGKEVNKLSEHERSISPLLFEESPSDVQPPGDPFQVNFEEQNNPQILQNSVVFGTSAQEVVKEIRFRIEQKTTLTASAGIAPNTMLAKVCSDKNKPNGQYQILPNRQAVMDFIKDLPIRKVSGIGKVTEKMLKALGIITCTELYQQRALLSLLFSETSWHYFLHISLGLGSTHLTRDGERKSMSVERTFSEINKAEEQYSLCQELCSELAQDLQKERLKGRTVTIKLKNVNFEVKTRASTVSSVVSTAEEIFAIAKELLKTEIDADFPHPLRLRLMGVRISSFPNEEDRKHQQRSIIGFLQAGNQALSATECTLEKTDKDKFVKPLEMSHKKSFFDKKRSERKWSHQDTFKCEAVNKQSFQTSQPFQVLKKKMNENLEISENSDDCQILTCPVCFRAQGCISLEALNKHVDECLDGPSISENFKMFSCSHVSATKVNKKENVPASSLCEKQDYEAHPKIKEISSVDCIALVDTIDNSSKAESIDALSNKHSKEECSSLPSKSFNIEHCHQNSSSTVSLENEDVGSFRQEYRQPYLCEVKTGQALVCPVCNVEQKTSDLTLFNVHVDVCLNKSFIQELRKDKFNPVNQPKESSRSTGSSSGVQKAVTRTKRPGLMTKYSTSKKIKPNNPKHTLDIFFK
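10 nM Pol kappa preincubated 15 min at room temperature with compounds, then reaction started with substrate at 50 nM final. Fluorescence read kinetically at 0 and 10 min; buffer-only wells served as negative control.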
Numbers without * were called inactive; ? = inconclusive; . = no result given; ! = a repeat was not active; [ ] = dose if it differs, or a comment. This is a sample that favours compounds with a hit; in the whole collection about 2.4% have one here. Calls follow the shape of the dose curve; as a rule, active = well fitted curve in the direction sought with a large enough effect; inconclusive = small, poorly fitted or top-dose-only effect, or another doubt; inactive = no such curve, though single readings can be large; an effect the other way counts as inactive or inconclusive. Potency is read from the fitted curve at half-maximal effect.

SMILES	Pol iota inh	Pol beta inh	L3MBTL1 inh	POLH inh	POLK inh
CCOc1cc2c(C#N)c(N3CCCC3)nc(N)c2c(N)n1	21%	.	.	-4%	-7%
NC(=O)C(CC(=O)O)NC(=O)[C@@H]1CCCNc2c(I)cc([N+](=O)[O-])cc2C(=O)N[C@@H](CO)C(=O)N[C@@H](Cc2ccc(O)cc2)C(=O)N1 (some centres not stated)	?	-24%	-2%	16µM*	50µM*
O=C(O)CCC(=O)Nc1sc2c(c1C(=O)Nc1ccccc1)CCCCC2	30%	?	.	89µM*!	-27%
CS(=O)(=O)c1ccc2nc(NC(=O)Nc3ccc(Cl)c(Cl)c3)sc2c1	139%	-16%	5%	-16%	-8%
Cc1ccc(NC(=O)CN2C(=O)c3cccnc3Oc3ccc(Cl)cc32)cc1	30%	10%	.	-7%	-21%
C=C(C)C(=O)Nc1cccc(C2=NOC3(C2)C[C@@H](C(N)=O)N(C(=O)c2ccc(OC)cc2)C3)c1 (some centres not stated)	7.1µM*	2.8µM*	.	2.8µM*	14µM*
c1ccc2[nH]c(NCCCc3cnc[nH]3)nc2c1	.	.	.	.	6%[60.1 µM]
COc1ccc(C(=O)OCC(=O)N2c3ccccc3CC2C)cc1S(=O)(=O)N1CCOCC1 (configuration not stated)	.	.	.	1%	.
CCc1cccc2sc(N(CCCN3CCOCC3)C(=O)CS(=O)(=O)c3ccccc3)nc12	89µM*	.	-10%	-27%	-38%
CCc1nc2nc(C)c(NS(=O)(=O)c3ccc(C)cc3)c(=O)n2[nH]1	-2%	48%	.	-14%	-13%
CSc1ccc(/C=C/C(=O)NC(=O)c2ccccc2O)cc1	?	35µM*	?	-23%	-40%
CCCN1CCC(=O)N(CCN=[N+]=[N-])CC1	-29%	32µM*	2%	5%	-2%
CC(Oc1ccc(F)cc1)C(=O)Nc1cccc(-c2nn[nH]n2)c1 (configuration not stated)	45µM*	-1%	.	45µM*	-23%
Cc1cccc(OCCOCCn2c(-c3ccc(Cl)cc3)nc3ccccc3c2=O)c1C	29%	-1%	.	-17%	2%
CC1=C(C(=O)OC(C)C)C2(O)C(=O)c3ccccc3C2(O)N1 (configuration not stated)	8%	9%	-14%	6%	-13%
CCc1ccc(S(=O)(=O)Nc2cccc(-c3ccc(N4CCCCC4)nn3)c2)s1	38%	2%	.	-13%	-11%[60.1 µM]
CCC(C)[C@H](NC(=O)N1CC(=O)Nc2ccccc21)C(=O)N1CCC[C@@H]1C(=O)O (some centres not stated)	-17%	-2%	59%	-11%	-2%
CC1CC=CC2C1C(=O)N(Cc1ccccc1)C2c1ccc2ccccc2c1Br (configuration not stated)	?	.	.	.	-2%
O=C1C2=C(C(=O)c3ccccc31)C1O[C@](c3ccsc3)(Cc3c1ccc1ccccc31)O2	.	3.2µM*	.	.	.
CN1CCc2nc3sc(C(=O)C45CC6CC(CC(C6)C4)C5)c(N)c3cc2C1	0%	50µM*	-5%	?	?
Cc1ccc(NCc2cccn2-c2nnc(N3CCC(C(=O)NCCc4ccccc4)CC3)s2)cc1	-7%	0%	.	.	-3%
Oc1ccc(N=Nc2ccc(Br)cc2)c(O)c1	9%	13%	-28%	-9%	-2%
O=C(O)CCn1cnc2onc(-c3ccccc3Cl)c2c1=O	6%	22µM*	.	-4%	-15%
CCCCCCCC/C=C\C/C=C\C/C=C\CCCC(=O)NCCO	.	.	.	.	3%[19.4 µM]
Cc1ccccc1NC(=O)Cn1nnc(C(=O)NCCc2ccccc2)c1N	-11%	14µM*	.	-18%	-7%
SMILES	Pol iota inh	Pol beta inh	L3MBTL1 inh	POLH inh	POLK inh
Oc1cc(-c2ccncc2)cc2cccnc12	?	.	7.1µM*	-1%	-3%
COc1ccc(S(=O)(=O)N2CCCCC2)cc1NC(=O)CCc1nc2ccccc2c(=O)[nH]1	-10%	.	-1%	-11%	2%
Cc1ccc(S(=O)(=O)Cc2ccc(C(=O)N3CCN(c4cc(C)ccc4C)CC3)o2)cc1	?	40µM*	-10%	-7%	-25%
Cc1ccc(NC2=C(Cl)C(=O)c3ccccc3C2=O)cc1	27%	-4%[57.1 µM]	-6%	?	-12%
O=C(CSc1nc(NS(=O)(=O)c2ccccc2)cc(=O)[nH]1)Nc1cccc(C(F)(F)F)c1	?	?	.	-23%	-25%
O=C(O)c1cc(N=Nc2ccc(-c3ccc(N=Nc4ccc(O)c(C(=O)O)c4)cc3)cc2)ccc1O	.	.	.	.	6µM*
COc1ccccc1C=C1SC(=S)NC1=O	?	.	.	?	-28%
COC(=O)C1=C[C@@H](C(=O)OC)[C@@H]2C3=C(C(=O)C2(C)C)[C@H](c2ccccc2)[C@@H]2C(=O)N(c4ccccc4)C(=O)[C@@H]2[C@@H]3C1	1%	.	.	.	-6%
Nc1nc(SCC(=O)N2N=C3/C(=C/c4ccco4)CCCC3C2c2ccco2)n[nH]1 (configuration not stated)	45µM*	5%	.	?	-25%
CCCCc1cc(=O)oc2c(CN3CCCC3)c(O)ccc12	14%	-2%	-1%	3%	-5%
CCc1cccc(NC(=O)C2CCCN(S(=O)(=O)c3cccs3)C2)c1 (configuration not stated)	79µM*!	37%	.	-16%	-29%
Cc1cccc(OCCC(=O)NO)c1	14%	.	.	.	1%
O=S(=O)(c1ccc(Br)cc1)c1nc(-c2ccco2)oc1SCc1ccccc1Cl	79µM*	13%	.	-1%	?
O=C(COC(=O)CC1CCCC1)Nc1cc2c(cc1Cl)C(=O)c1ccccc1C2=O	-15%	40µM*	.	?	-21%
CCC(NC(=O)CCc1c(C)c2cc3c(C)c(C)oc3cc2oc1=O)C(=O)N[C@@H](Cc1ccccc1)C(=O)O (some centres not stated)	8%	32µM*	7%	?	12%
COc1ccc(Cc2nn3c(Cn4nnc5ccccc54)nnc3s2)cc1	?	35µM*	0%	?	-11%
CC1(C)C(=O)Nc2ccccc2N1C(=O)CSc1ncccn1	45µM*	?	-6%	?	?
O=C(/C=C/c1ccc(Br)o1)NCc1ccccc1	?	0.71µM*	-16%	-8%	?
CSc1ccccc1NC(=O)c1cnccn1	-14%[58.9 µM]	-12%	0%	-13%	-5%
Cc1ccc(S(=O)Cc2nc(-c3ccc(C(=O)NC(C)c4ccccc4)cc3)oc2C)cc1 (configuration not stated)	24%	-1%	.	-3%	-6%
Cc1ccc(NCCN(C)C)c2c(=O)c3cc(O)ccc3sc12	89µM*	.	.	?	?
Cc1ccc(NC(=O)NNC(=O)c2cc3ccccc3cc2O)c(C)c1	71µM*	?	.	-9%	?
CCCCn1cnc2c(SCc3ccc(Br)cc3)nc(N)nc21	44%	.	.	-11%	-5%
O=C(/C=C/c1ccncc1)c1ccc(NC(=O)c2ccccc2F)cc1	?	16µM*	-4%	-15%	-10%
COc1ccc2[nH]c(C(=O)N/N=C/c3ccc(OC)c(O)c3)cc2c1	31%	28µM*	.	?	?
CCOC(=O)CN(Cc1ccccc1)C(C(=O)NC1CCCCC1)c1ccc(C)cc1 (configuration not stated)	9%	5%	.	-15%	-11%

Screening results: PubChem, National Center for Advancing Translational Sciences (NCATS)
